Results published in PubChem BioAssay (NCATS).
Results filed as inconclusive are left out. Where a call stands in place of a potency, no number is given. The source made the active and inactive calls. Calls come from the whole dose curve; as a rule, active = well fitted curve in the direction sought with a large enough effect; inconclusive = small, poorly fitted or top-dose-only effect, or another doubt; inactive = no such curve, though single readings can be large; an effect the other way counts as inactive or inconclusive.

Test: qHTS assay for measurement of the activity of small molecule inhibitors on Zika virus induced Caspase-3 activity in human astrocytoma cells (AID 1224859)
Conditions: SNB-19 ZIKV-induced caspase-3/7, luminescence, 6 h; series mostly up to 45.7 µM
Procedure, shortened: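 In SNB-19 cells plated at 250 cells/well and grown 16-20 h, compounds were applied 1 h before ZIKV (2 FFU/cell). Six hours later caspase-3/7 luminescence was recorded.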

Q: For `CCCN1CCC[C@@H]2Cc3nc(N)ncc3C[C@H]21`, which outcome is on record?
A: The outcome was “inactive”.

Q: Which outcome does the source give for `c1ccc(C2CC2)c(OCC2=NCCN2)c1` here?
A: Its outcome is “inactive”.

Q: For `CCN(C(C)=O)c1cccc(-c2ccnc3c(C#N)cnn23)c1`, which outcome is on record?
A: Its outcome is “inactive”.

Test: qHTS assay to identify small molecule inhibitors of chordoma cells - UCH-1 (AID 1259355); note: nearly all actives have a fitted effect of over 55% in size
Conditions: UCH-1 chordoma viability, CellTiter-Glo, 48 h, combination; series mostly up to 46.1 µM
Procedure, shortened: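 A 48hr growth-inhibition format: each drug tested at 15 concentrations together with added auranofin, camptothecin, doxorubicin, rubitecan and topotecan, with cell viability quantified as CellTiter-Glo luminescence.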

Q: For `FC(F)(F)c1cccc(C2=CCN(CCc3ccc4ccccc4c3)CC2)c1`, which Potency is on record?
A: The Potency was “inactive”.

Q: For `Oc1ccc(Cl)cc1Cc1ccccc1`, which Potency is on record?
A: Its Potency is “inactive”.

Q: For `NCC(CC(=O)O)c1ccc(Cl)cc1` (configuration not stated), which Potency is on record?
A: Its Potency is “inactive”.

Q: With `CC(=O)Nc1cc([As](=O)(O)O)ccc1O` as the molecule, how does the Potency read?
A: Its Potency is “inactive”.

Q: Which Potency does the source give for `CCN(CC)CCOC(=O)C(O)(c1ccccc1)c1ccccc1` here?
A: Its Potency is “inactive”.

Q: For `CC[N+]1(C)CCCC(OC(=O)C(O)(c2ccccc2)c2ccccc2)C1` (configuration not stated), which Potency is on record?
A: The Potency was “inactive”.

Q: For `Clc1ccc(CCC(Cn2ccnc2)Sc2c(Cl)cccc2Cl)cc1` (configuration not stated), which Potency is on record?
A: The Potency was “inactive”.

Q: For `NCCc1cc(O)c(O)cc1O`, which Potency is on record?
A: Its Potency is “inactive”.

Q: For `Cc1ccc(-c2nc3ccc(C)cn3c2CC(=O)N(C)C)cc1`, which Potency is on record?
A: The Potency was “inactive”.

Q: For `CCC(COC(=O)c1cc(OC)c(OC)c(OC)c1)(c1ccccc1)N(C)C` (configuration not stated), which Potency is on record?
A: Its Potency is “inactive”.

Q: Which Potency does the source give for `N[C@@H](Cc1ccc(Oc2cc(I)c(O)c(I)c2)c(I)c1)C(=O)O` here?
A: Its Potency is “inactive”.

Q: Which Potency does the source give for `CCC(C(N)=O)N1CCCC1=O` (configuration not stated) here?
A: Its Potency is “inactive”.

Q: For `Clc1cccc(N2CCNCC2)c1`, which Potency is on record?
A: Its Potency is “inactive”.

Q: With `C=C1C[C@@H]2[C@H](CC[C@]3(C)C(=O)CC[C@@H]23)[C@@]2(C)C=CC(=O)C=C12` as the molecule, how does the Potency read?
A: The Potency was “inactive”.

Q: For `NCC(O)c1ccc(O)cc1` (configuration not stated), which Potency is on record?
A: Its Potency is “inactive”.

Q: Which Potency does the source give for `Oc1ccccc1-c1ccccc1` here?
A: Its Potency is “inactive”.

Q: Which Potency does the source give for `CC(C)(N)Cc1ccc(Cl)cc1` here?
A: The Potency was “inactive”.

Q: For `CC(C)(C)NCC(O)c1cc(Cl)c(N)c(Cl)c1` (configuration not stated), which Potency is on record?
A: Its Potency is “inactive”.

Q: With `Clc1ccc(COC(Cn2ccnc2)c2ccc(Cl)cc2Cl)cc1` (configuration not stated) as the molecule, how does the Potency read?
A: The Potency was “inactive”.
